{"source": "PubChem BioAssay (NCATS)", "note": "Values joined by “and” are separate entries in the source; they are usually repeats but may differ in a detail not shown here. Equal entries are not always repeated. Results filed as inconclusive are left out. A number with no mark means an inactive call. Active and inactive are the calls of the source. The call rests on the fitted dose curve."}
{"target": "Bile acid receptor (Homo sapiens) (UniProt Q96RI1)", "sequence (Q96RI1 whole entry, looked up)": "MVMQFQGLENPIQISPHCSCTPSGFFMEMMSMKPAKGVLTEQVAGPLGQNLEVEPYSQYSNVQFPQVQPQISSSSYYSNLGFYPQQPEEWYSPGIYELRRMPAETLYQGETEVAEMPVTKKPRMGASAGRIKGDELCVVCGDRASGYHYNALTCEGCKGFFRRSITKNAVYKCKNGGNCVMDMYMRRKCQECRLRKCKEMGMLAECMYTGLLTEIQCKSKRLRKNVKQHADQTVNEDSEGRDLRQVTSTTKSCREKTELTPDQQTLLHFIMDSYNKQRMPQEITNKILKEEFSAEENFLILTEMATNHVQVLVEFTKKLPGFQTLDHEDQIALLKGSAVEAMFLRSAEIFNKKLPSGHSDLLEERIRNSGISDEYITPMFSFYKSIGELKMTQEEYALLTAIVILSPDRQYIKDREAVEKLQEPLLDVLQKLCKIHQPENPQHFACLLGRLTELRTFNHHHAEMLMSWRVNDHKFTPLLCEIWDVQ", "test": "qHTS assay for small molecule agonists of farnesoid X receptor signaling (AID 588527);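 further: 0% = vehicle basal and 100% = reference agonist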", "conditions": "HEK293T FXR-UAS-bla, beta-lactamase ratio, 16 h; activation: hits give high values", "summary_of_the_method": "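FXR-UAS-bla HEK293T cells (10% dialyzed FBS) preincubated 5-7 h at 37 C, then compounds at up to 92 uM for 16 h at 37 C. CCF4 beta-lactamase read-out after 2 h RT. Normalized to chenodeoxycholic acid (100 uM) and DMSO; Hill fit gave EC50 and efficacy.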"}
{"smiles": "c1ccc(B(c2ccccc2)c2ccccc2)cc1", "activation": "2.92%"}
{"smiles": "C[Si](Cl)(Cl)[Si](C)(Cl)Cl", "activation": "5.31%"}
{"smiles": "CCCCCCCCCCCO", "activation": "-0.12%"}
{"smiles": "CCOP(=O)(OCC)Oc1ccc([N+](=O)[O-])cc1", "activation": "2.69%"}
{"smiles": "ClC(Cl)Cl", "activation": "0.676%"}
{"smiles": "O=C(/C=C/c1ccc(O)c(O)c1)O[C@@H](C(=O)O)[C@@H](OC(=O)/C=C/c1ccc(O)c(O)c1)C(=O)O", "activation": "-1.16%"}
{"smiles": "C=C(C)C(=O)OC", "activation": "-1.27%"}
{"smiles": "CCCCCCCCOC(=O)c1cc(O)c(O)c(O)c1", "activation": "5.29%"}
{"smiles": "Cc1c(C(=O)O)c(O)cc2c1C(=O)c1c(O)c([C@H]3O[C@H](CO)[C@@H](O)[C@H](O)[C@H]3O)c(O)c(O)c1C2=O", "activation": "-1.49%"}
{"smiles": "CC(N)CN", "note": "(stereo not given)", "activation": "-2.35%"}
{"smiles": "CCc1cccc(C)c1N(C(=O)CS(=O)(=O)O)[C@@H](C)COC", "activation": "1.55%"}
{"smiles": "Cc1ccc2c(c1[N+](=O)[O-])C(=O)c1ccccc1C2=O", "activation": "-4.5%"}
{"smiles": "CC(O)CO", "note": "(stereo not given)", "activation": "1.32% and -0.791%"}
{"smiles": "CC(C)=CCC/C(C)=C\\CO", "activation": "-0.74%"}
{"smiles": "NNS(=O)(=O)c1ccc(Oc2ccc(S(=O)(=O)NN)cc2)cc1", "activation": "-0.0085%"}
{"smiles": "CCCCO", "activation": "0.769% and 0.512%"}
{"smiles": "CCCCCCCCCCCCC1CO1", "note": "(stereo not given)", "activation": "-2.55%"}
{"smiles": "COc1cc(-c2ccc(N=C=O)c(OC)c2)ccc1N=C=O", "activation": "0.158%"}
{"smiles": "CC1(C)CCC(Cc2ccc(Cl)cc2)C1(O)Cn1cncn1", "note": "(stereo not given)", "activation": "4.35%"}
{"smiles": "O=C(O)CCCCCCCCCCC(=O)O", "activation": "-2.26%"}
{"smiles": "CCCCCCCC/C=C\\CCCCCCCC(=O)O", "activation": "-0.994% and -1.49%"}
{"smiles": "c1ccccc1", "activation": "-0.124% [middle of 4 runs]"}
{"smiles": "O=[N+]([O-])c1cc(Cl)c(Cl)c(Cl)c1Cl", "activation": "-3.36%"}
{"smiles": "O=C(O)CN(CCCN(CC(=O)O)CC(=O)O)CC(=O)O", "activation": "8.42%"}
{"smiles": "c1ccc(Oc2ccccc2)cc1", "activation": "-0.867%"}
{"smiles": "CCOCCOCCOC(C)=O", "activation": "-3.45%"}
{"smiles": "CC(C)Cc1c(C(=O)O)c(C(F)F)nc(C(F)(F)F)c1C1=NCCS1", "activation": "0.784%"}
{"smiles": "NC(=S)NNC(N)=S", "activation": "0.327% and 1.24%"}
{"smiles": "CCC(C)O", "note": "(stereo not given)", "activation": "0.0237%"}
{"smiles": "COC(=O)c1cccc(C)c1S(=O)(=O)NC(=O)Nc1nc(OCC(F)(F)F)nc(N(C)C)n1", "activation": "-2.17%"}
{"smiles": "N[C@@H](Cc1ccccc1)C(=O)O", "activation": "1.47%"}
{"smiles": "Cc1ccc2ccc3cccc4ccc1c2c34", "activation": "-4.07%"}
{"smiles": "Clc1ccc(Cl)c(Cl)c1Cl", "activation": "1.31% and 2.13%"}
{"smiles": "CC(C)=CCC[C@@H](C)[C@H]1CC[C@@]2(C)C3=C(CC[C@]12C)[C@@]1(C)CC[C@H](O)C(C)(C)[C@@H]1CC3", "activation": "-5.29%"}
{"smiles": "CCCCCCCOC(=O)c1ccccc1C(=O)OCCCCCCC", "activation": "-0.976%"}
{"smiles": "CCCCCCc1ccc(N)cc1", "activation": "-3.51%"}
{"smiles": "O=S(=O)(O)c1cc(S(=O)(=O)O)c2c(N=Nc3ccccc3)c(O)ccc2c1", "activation": "2.46%"}
{"smiles": "CCCCC(CC)COC(=O)CCCCC(=O)OCC(CC)CCCC", "note": "(stereo not given)", "activation": "-0.368% and -0.458%"}
{"smiles": "c1ccc(SCCSc2ccccc2)cc1", "activation": "-0.837%"}
{"smiles": "CC(C)(C)c1cc(C(C)(C)C)c(O)c(C(C)(C)C)c1", "activation": "8.66%"}
{"target": "Peroxisome proliferator-activated receptor delta (Homo sapiens) (UniProt Q03181)", "sequence (Q03181 whole entry, looked up)": "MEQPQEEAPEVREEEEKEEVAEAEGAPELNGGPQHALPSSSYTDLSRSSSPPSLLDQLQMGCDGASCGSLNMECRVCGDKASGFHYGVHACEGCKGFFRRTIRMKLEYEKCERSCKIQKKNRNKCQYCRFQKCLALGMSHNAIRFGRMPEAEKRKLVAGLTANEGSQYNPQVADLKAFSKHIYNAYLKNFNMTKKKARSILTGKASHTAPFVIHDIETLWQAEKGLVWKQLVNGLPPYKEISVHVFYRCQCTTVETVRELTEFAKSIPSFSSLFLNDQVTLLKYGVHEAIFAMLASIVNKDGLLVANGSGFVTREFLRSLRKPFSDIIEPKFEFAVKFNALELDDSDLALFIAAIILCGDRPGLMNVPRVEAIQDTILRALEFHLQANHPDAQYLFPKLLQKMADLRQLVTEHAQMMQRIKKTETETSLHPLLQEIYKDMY", "test": "qHTS assay for small molecule agonists of peroxisome proliferator-activated receptor delta signaling (AID 588534);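 further: 0% = DMSO basal wells and 100% = positive control agonist at 10 µM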", "conditions": "HEK293T PPARdelta-UAS-bla, beta-lactamase ratio, 18 h; series mostly up to 76.7 µM; activation: at the top concentration", "summary_of_the_method": "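Agonist-mode beta-lactamase reporter readout (CCF4 dye, 2 h at RT) after 18 h at 37 °C exposure to a titration; Hill-equation fitting gave EC50 and maximal response.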", "units": {"activation": "%"}}
{"smiles": "c1ccc(B(c2ccccc2)c2ccccc2)cc1", "activation": -5.53}
{"smiles": "C[Si](Cl)(Cl)[Si](C)(Cl)Cl", "activation": 1.29}
{"smiles": "CCCCCCCCCCCO", "activation": 2.11}
{"smiles": "CCOP(=O)(OCC)Oc1ccc([N+](=O)[O-])cc1", "activation": 12.3}
{"smiles": "ClC(Cl)Cl", "activation": -4.02}
{"smiles": "O=C(/C=C/c1ccc(O)c(O)c1)O[C@@H](C(=O)O)[C@@H](OC(=O)/C=C/c1ccc(O)c(O)c1)C(=O)O", "activation": 3.44}
{"smiles": "C=C(C)C(=O)OC", "activation": 8.41}
{"smiles": "CCCCCCCCOC(=O)c1cc(O)c(O)c(O)c1", "activation": -9.92}
{"smiles": "Cc1c(C(=O)O)c(O)cc2c1C(=O)c1c(O)c([C@H]3O[C@H](CO)[C@@H](O)[C@H](O)[C@H]3O)c(O)c(O)c1C2=O", "activation": -3.82}
{"smiles": "CC(N)CN", "note": "(stereo not given)", "activation": 3.86}
{"smiles": "CCc1cccc(C)c1N(C(=O)CS(=O)(=O)O)[C@@H](C)COC", "activation": -1.86}
{"smiles": "Cc1ccc2c(c1[N+](=O)[O-])C(=O)c1ccccc1C2=O", "activation": -6.51}
{"smiles": "CC(O)CO", "note": "(stereo not given)", "outcome": "inactive"}
{"smiles": "CC(C)=CCC/C(C)=C\\CO", "activation": 3.32}
{"smiles": "NNS(=O)(=O)c1ccc(Oc2ccc(S(=O)(=O)NN)cc2)cc1", "activation": -2.93}
{"smiles": "CCCCO", "outcome": "inactive"}
{"smiles": "CCCCCCCCCCCCC1CO1", "note": "(stereo not given)", "activation": 9.56}
{"smiles": "COc1cc(-c2ccc(N=C=O)c(OC)c2)ccc1N=C=O", "activation": 9.31}
{"smiles": "CC1(C)CCC(Cc2ccc(Cl)cc2)C1(O)Cn1cncn1", "note": "(stereo not given)", "activation": -2.74}
{"smiles": "O=C(O)CCCCCCCCCCC(=O)O", "activation": 6.26}
{"smiles": "CCCCCCCC/C=C\\CCCCCCCC(=O)O", "outcome": "inactive"}
{"smiles": "c1ccccc1", "outcome": "inactive"}
{"smiles": "O=[N+]([O-])c1cc(Cl)c(Cl)c(Cl)c1Cl", "activation": 5.13}
{"smiles": "O=C(O)CN(CCCN(CC(=O)O)CC(=O)O)CC(=O)O", "activation": 9.57}
{"smiles": "c1ccc(Oc2ccccc2)cc1", "outcome": "inactive"}
{"smiles": "CCOCCOCCOC(C)=O", "activation": -0.922}
{"smiles": "CC(C)Cc1c(C(=O)O)c(C(F)F)nc(C(F)(F)F)c1C1=NCCS1", "activation": -2.75}
{"smiles": "NC(=S)NNC(N)=S", "outcome": "inactive"}
{"smiles": "CCC(C)O", "note": "(stereo not given)", "activation": 0.515}
{"smiles": "COC(=O)c1cccc(C)c1S(=O)(=O)NC(=O)Nc1nc(OCC(F)(F)F)nc(N(C)C)n1", "activation": -4.81}
{"smiles": "N[C@@H](Cc1ccccc1)C(=O)O", "activation": -1.24}
{"smiles": "Cc1ccc2ccc3cccc4ccc1c2c34", "activation": 6.48}
{"smiles": "Clc1ccc(Cl)c(Cl)c1Cl", "outcome": "inactive"}
{"smiles": "CC(C)=CCC[C@@H](C)[C@H]1CC[C@@]2(C)C3=C(CC[C@]12C)[C@@]1(C)CC[C@H](O)C(C)(C)[C@@H]1CC3", "activation": 0.221}
{"smiles": "CCCCCCCOC(=O)c1ccccc1C(=O)OCCCCCCC", "activation": 1.7}
{"smiles": "CCCCCCc1ccc(N)cc1", "activation": -7.3}
{"smiles": "O=S(=O)(O)c1cc(S(=O)(=O)O)c2c(N=Nc3ccccc3)c(O)ccc2c1", "activation": 1.29}
{"smiles": "CCCCC(CC)COC(=O)CCCCC(=O)OCC(CC)CCCC", "note": "(stereo not given)", "outcome": "inactive"}
{"smiles": "c1ccc(SCCSc2ccccc2)cc1", "activation": 16}
{"smiles": "CC(C)(C)c1cc(C(C)(C)C)c(O)c(C(C)(C)C)c1", "activation": 12.5}
